Seven compounds from PubChem BioAssay (EPA / NIEHS) can be followed below.

Assay [1] deals with Estrogen receptor beta (Homo sapiens) (UniProt Q92731). The experiment in a line: OT_ER_ERbERb_1440: Odyssey Thera (OT) 24-hour HEK293T Protein-Complementation Assay for Estrogen Receptor-beta/-beta Homodimer (AID 2283380).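 Note: scored as signal increase over DMSO baseline for both agonists and antagonists.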 The gist of the method:
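HEK293T cells stably expressing ER beta LBD (aa 310-547) homodimer fragment-complementation reporter, dosed 24 h. Cells formaldehyde-fixed, Draq5-stained; gain in nuclear (agonist) or nuclear plus cytoplasmic (antagonist) fluorescence versus DMSO read by laser scanning cytometry.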

Assay [2] has as its target Estrogen receptor (Homo sapiens) (UniProt P03372). Kind of assay: OT_ERa_GFPERaERE_0480: Odyssey Thera (OT) 8-hour HeLa Transcription Induction Assay for Estrogen Receptor (AID 2283381; active = hit-call score of the fitted dose curve at least 0.9, where 1 is the maximum; inactive = score below 0.9). The gist of the method:
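HeLa cells dosed with compound and imaged by fluorescence microscopy at 8 h; GFP induction from an ERE reporter quantified by high-content image analysis and fitted as gain of signal against DMSO baseline.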

For assay [3] the target is unchanged. Kind of assay: OT_ERa_GFPERaERE_0120: Odyssey Thera (OT) 2-hour HeLa Transcription Induction Assay for Estrogen Receptor (AID 2283382). An outline of the steps:
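HeLa cells were dosed with test chemical and read 2 hours later for GFP-ERα/ERE-linked fluorescent protein induction by fluorescence microscopy. Gain-of-signal was fitted relative to DMSO baseline, quantified by high content image analysis.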

The target in assay [4] is Retinoic acid receptor RXR-alpha (Homo sapiens) (UniProt P19793). Kind of assay: OT_NURR1_NURR1RXRa_1440: Odyssey Thera (OT) 24-hour HEK293T Protein Complementation Assay for Nurr1/retinoid X receptor (RXR) (AID 2283386). An outline of the steps:
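HEK293T cells were dosed with compound and read 24 h later by fluorescence intensity in a protein-fragment complementation format, where Nurr1–RXRα interaction reconstitutes a split reporter. Activity was fitted as gain of signal relative to DMSO baseline.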

In assay [5] the target is Peroxisome proliferator-activated receptor gamma (Homo sapiens) (UniProt P37231). Kind of assay: OT_PPARg_PPARgSRC1_0480: Odyssey Thera (OT) 8-hour Protein-Complementation Assay for Peroxisome Proliferator-activated Receptor Gamma / SRC-1 Co-activator (AID 2283387).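 Note: nuclear to cytoplasmic split Venus YFP fluorescence ratio reporting PPARg SRC-1 interaction.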 An outline of the steps:
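HEK293T transiently transfected with PPARg and SRC-1 fused to Venus YFP fragments, compounds 8 h at 37C. Fixed, Draq5-stained cells imaged; nuclear/cytoplasmic 488 nm fluorescence ratio over at least 350 cells per image; gain fitted versus DMSO.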

Read-out in assay [6]: Tumor necrosis factor receptor superfamily member 6 (Homo sapiens) (UniProt P25445)
Kind of assay: LTEA_HepaRG_FAS: Life Technologies and Expression Analysis (LTEA) Assay for Fas cell surface death receptor (FAS) using HepaRG (AID 2283447; active = hit-call score of the fitted dose curve at least 0.9, where 1 is the maximum; inactive = score below 0.9). To be noted: mRNA level, 48 h; actives raise or lower the signal. An outline of the steps:
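Differentiated HepaRG cells in serum-free induction medium were exposed 48 h to 8 half-log concentrations up to 100 uM in 0.5% DMSO, in duplicate. FAS mRNA was measured by qRT-PCR normalised to ACTB, GAPDH and POLR2A; bidirectional fit versus DMSO.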

Assay [7] concerns the target Agonist Androgen Response Element (ARE), AR (gene 367) (UniProt P10275). The experiment in a line: OT_AR_ARELUC_AG_1440: Odyssey Thera (OT) 24-hour CHO-K1 Luciferase Assay for Agonist Androgen Response Element (ARE) (AID 2283379). The gist of the method: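 CHO-K1 cells carrying an ARE-driven luciferase reporter were exposed to compounds for 24 h. Luminescence was then read after adding a D-luciferin/ATP mix, and activity was scored as a gain in signal over DMSO vehicle.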

Assay [8] deals with Retinoic acid receptor RXR-alpha (Homo sapiens) (UniProt P19793). The experiment in a line: OT_NURR1_NURR1RXRa_0480: Odyssey Thera (OT) 8-hour HEK293T Protein Complementation Assay for Nurr1/retinoid X receptor (RXR) (AID 2283385). An outline of the steps:
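HEK293T cells expressing Nurr1 and RXRα fused to reporter fragments were dosed with compound for 8 hours. Complex formation was read as fluorescence intensity and analysed as gain of signal against DMSO as baseline.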

Assay [9] has as its target Peroxisome proliferator-activated receptor gamma (Homo sapiens) (UniProt P37231). Kind of assay: OT_PPARg_PPARgSRC1_1440: Odyssey Thera (OT) 24-hour Protein-Complementation Assay for Peroxisome Proliferator-activated Receptor Gamma/ SRC-1 Co-activator (AID 2283388). The gist of the method:
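Cells carrying the PPARg/SRC-1 fragment-complementation reporter receive compound for 24 hours, are fixed and counterstained with Draq5, then imaged. Increased nuclear relative to cytoplasmic YFP fluorescence above DMSO baseline indicates binding activity.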

A short description of assay [10]: CEETOX_H295R_11DCORT: CeeTox H295R High-throughput Steroidogenesis Assay for 11-Deoxycortisol (11DCORT) (AID 2283432; active = hit-call score of the fitted dose curve at least 0.9, where 1 is the maximum; inactive = score below 0.9;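 for AC50: 11-deoxycortisol secreted into the medium measured by LC-MS/MS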). To be noted: actives raise or lower the signal. The gist of the method:
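H295R cells prestimulated 48 h with 10 uM forskolin, then exposed 48 h to chemical in 0.1% DMSO. 11-Deoxycortisol in medium quantified by HPLC-MS/MS after MTBE extraction; bidirectional fit versus DMSO. MTT viability read in same wells.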

The nature of assay [11]: CEETOX_H295R_OHPREG: CeeTox H295R High-throughput Steroidogenesis Assay for OH-Pregnenolone (OHPREG) (AID 2283434; active = hit-call score of the fitted dose curve at least 0.9, where 1 is the maximum; inactive = score below 0.9). Particulars: actives raise or lower the signal. An outline of the steps:
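H295R cells pre-stimulated 48 h with 10 uM forskolin, then exposed 48 h to chemical in 0.1% DMSO. 17alpha-hydroxypregnenolone in medium quantified by MTBE extraction and HPLC-MS/MS; bidirectional fit versus DMSO, viability checked by MTT.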

Assay [12] in a line: CEETOX_H295R_ANDR: CeeTox H295R High-throughput Steroidogenesis Assay for Androstenedione (ANDR) (AID 2283436; active = hit-call score of the fitted dose curve at least 0.9, where 1 is the maximum; inactive = score below 0.9). Particulars: actives raise or lower the signal. An outline of the steps:
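H295R cells, following OECD 456 with minor changes, exposed to chemicals for 48 h. Androstenedione in the medium was quantified by HPLC-MS/MS after MTBE extraction. Fitting was bidirectional versus DMSO; chemicals were diluted until MTT viability was ≥70%.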

Assay [13] is described as follows: CEETOX_H295R_CORTIC: CeeTox H295R High-throughput Steroidogenesis Assay for Corticosterone (CORTIC) (AID 2283437; active = hit-call score of the fitted dose curve at least 0.9, where 1 is the maximum; inactive = score below 0.9;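 note: corticosterone secreted into medium quantified by mass spectrometry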). To be noted: actives raise or lower the signal. An outline of the steps: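 H295R adrenal cells prestimulated 48 hours with 10 uM forskolin, then exposed 48 hours to chemical in 0.1% DMSO. Corticosterone in medium measured by HPLC-MS/MS after MTBE extraction; MTT viability in the same wells; bidirectional fit versus DMSO.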

Assay [14] is described as follows: CEETOX_H295R_CORTISOL: CeeTox H295R High-throughput Steroidogenesis Assay for Cortisol (AID 2283438; active = hit-call score of the fitted dose curve at least 0.9, where 1 is the maximum; inactive = score below 0.9;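 note: cortisol secreted into medium quantified by LC-MS/MS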). To be noted: actives raise or lower the signal. The gist of the method: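 H295R human adrenal cells were prestimulated 48 h with 10 uM forskolin, then exposed 48 h to test chemical (0.1% DMSO final). Medium cortisol was quantified by HPLC-MS/MS after MTBE extraction; bidirectional fitting relative to DMSO baseline.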

Assay [15] in a line: CEETOX_H295R_DOC: CeeTox H295R High-throughput Steroidogenesis Assay for DOC (AID 2283439; active = hit-call score of the fitted dose curve at least 0.9, where 1 is the maximum; inactive = score below 0.9). To be noted: actives raise or lower the signal. An outline of the steps:
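H295R adrenal cells prestimulated 48 h with 10 uM forskolin, then exposed 48 h to test chemical (0.1% DMSO final). Medium 11-deoxycorticosterone extracted with MTBE, quantified by HPLC-MS/MS; bidirectional fit versus DMSO baseline; MTT viability in same wells.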

Assay [16] can be described thus: CEETOX_H295R_PROG: CeeTox H295R High-throughput Steroidogenesis Assay for Progesterone (PROG) (AID 2283442; active = hit-call score of the fitted dose curve at least 0.9, where 1 is the maximum; inactive = score below 0.9;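 for AC50: human H295R adrenal cells primed with 10 µM forskolin before dosing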). Particulars: actives raise or lower the signal. An outline of the steps: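 Measured analyte is progesterone secreted by H295R cells at 48 h of chemical treatment, following 10 uM forskolin priming. Quantitation used HPLC-MS/MS against a 7-point standard curve; cytotoxicity was checked by MTT absorbance.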

Assay [17] has as its target Bile acid receptor (Homo sapiens) (UniProt Q96RI1). Kind of assay: OT_FXR_FXRSRC1_0480: Odyssey Thera (OT) 8-hour HEK293T Protein-Complementation Assay for Farnesoid X receptor/SRC-1 Co-activator (AID 2283383). An outline of the steps: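 HEK293T cells expressing FXR and SRC-1 fused to reporter fragments were dosed with compound for 8 h; fluorescence from the reconstituted reporter marked co-activator recruitment. Gain of signal was fitted against the DMSO baseline.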

Assay [18] shares this target. Kind of assay: OT_FXR_FXRSRC1_1440: Odyssey Thera (OT) 24-hour HEK293T Protein-Complementation Assay for Farnesoid X receptor/SRC-1 Co-activator (AID 2283384). The gist of the method: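 HEK293T cells were dosed with compound and read 24 h later by fluorescence intensity from protein-fragment complementation reporting FXR/SRC-1 co-activator interaction. Gain of signal was fitted relative to DMSO negative control as baseline.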

Structures are written as SMILES. Inconclusive results are not listed. Active and inactive are the calls of the source. Rule for the calls, unless noted: active = hit-call score of the fitted dose curve at least 0.9, where 1 is the maximum; inconclusive = response in the unintended direction; inactive = score below 0.9.

Retinoic acid receptor RXR-alpha (Homo sapiens), sequence (P19793 whole entry, looked up, the tested form may be a part): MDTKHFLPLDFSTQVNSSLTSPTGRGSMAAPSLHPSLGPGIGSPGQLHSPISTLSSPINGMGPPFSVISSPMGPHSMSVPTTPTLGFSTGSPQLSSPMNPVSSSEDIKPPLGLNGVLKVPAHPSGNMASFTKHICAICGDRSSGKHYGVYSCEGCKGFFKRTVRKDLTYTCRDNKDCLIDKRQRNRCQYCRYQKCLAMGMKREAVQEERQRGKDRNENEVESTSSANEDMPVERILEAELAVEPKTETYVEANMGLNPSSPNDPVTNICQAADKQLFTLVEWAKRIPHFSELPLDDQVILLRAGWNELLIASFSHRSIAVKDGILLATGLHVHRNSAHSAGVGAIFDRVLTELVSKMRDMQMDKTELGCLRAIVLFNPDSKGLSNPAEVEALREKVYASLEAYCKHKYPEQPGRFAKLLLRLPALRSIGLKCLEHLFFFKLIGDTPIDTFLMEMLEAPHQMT
Peroxisome proliferator-activated receptor gamma (Homo sapiens), sequence (P37231 whole entry, looked up, the tested form may be a part): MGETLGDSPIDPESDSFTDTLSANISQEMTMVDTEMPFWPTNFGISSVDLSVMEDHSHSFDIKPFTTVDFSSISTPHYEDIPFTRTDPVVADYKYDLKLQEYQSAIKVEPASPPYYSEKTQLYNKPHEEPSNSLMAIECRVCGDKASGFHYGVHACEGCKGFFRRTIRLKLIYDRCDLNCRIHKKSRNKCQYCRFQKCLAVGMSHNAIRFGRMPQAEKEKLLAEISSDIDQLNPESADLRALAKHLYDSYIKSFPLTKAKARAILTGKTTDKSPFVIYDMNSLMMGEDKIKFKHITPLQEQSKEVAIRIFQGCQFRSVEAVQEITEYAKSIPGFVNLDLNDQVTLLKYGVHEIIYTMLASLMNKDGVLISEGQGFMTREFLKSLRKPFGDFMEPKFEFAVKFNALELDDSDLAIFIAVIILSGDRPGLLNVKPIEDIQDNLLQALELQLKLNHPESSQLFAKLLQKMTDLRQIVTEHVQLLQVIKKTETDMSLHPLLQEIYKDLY
Bile acid receptor (Homo sapiens), sequence (Q96RI1 whole entry, looked up, the tested form may be a part): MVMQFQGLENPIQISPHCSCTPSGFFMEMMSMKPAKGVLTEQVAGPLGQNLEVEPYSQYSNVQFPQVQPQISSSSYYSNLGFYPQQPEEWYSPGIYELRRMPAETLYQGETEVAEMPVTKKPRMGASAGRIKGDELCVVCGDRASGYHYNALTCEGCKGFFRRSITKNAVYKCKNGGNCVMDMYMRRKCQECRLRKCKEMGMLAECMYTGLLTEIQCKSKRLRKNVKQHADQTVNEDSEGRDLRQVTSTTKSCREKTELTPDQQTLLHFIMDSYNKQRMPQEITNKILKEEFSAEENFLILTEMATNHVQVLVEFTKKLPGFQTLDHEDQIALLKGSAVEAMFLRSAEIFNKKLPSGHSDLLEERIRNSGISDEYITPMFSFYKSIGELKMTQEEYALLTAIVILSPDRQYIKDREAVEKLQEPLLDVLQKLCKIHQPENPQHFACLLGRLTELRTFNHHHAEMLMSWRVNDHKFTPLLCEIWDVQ
Estrogen receptor beta (Homo sapiens), sequence (Q92731 whole entry, looked up, the tested form may be a part): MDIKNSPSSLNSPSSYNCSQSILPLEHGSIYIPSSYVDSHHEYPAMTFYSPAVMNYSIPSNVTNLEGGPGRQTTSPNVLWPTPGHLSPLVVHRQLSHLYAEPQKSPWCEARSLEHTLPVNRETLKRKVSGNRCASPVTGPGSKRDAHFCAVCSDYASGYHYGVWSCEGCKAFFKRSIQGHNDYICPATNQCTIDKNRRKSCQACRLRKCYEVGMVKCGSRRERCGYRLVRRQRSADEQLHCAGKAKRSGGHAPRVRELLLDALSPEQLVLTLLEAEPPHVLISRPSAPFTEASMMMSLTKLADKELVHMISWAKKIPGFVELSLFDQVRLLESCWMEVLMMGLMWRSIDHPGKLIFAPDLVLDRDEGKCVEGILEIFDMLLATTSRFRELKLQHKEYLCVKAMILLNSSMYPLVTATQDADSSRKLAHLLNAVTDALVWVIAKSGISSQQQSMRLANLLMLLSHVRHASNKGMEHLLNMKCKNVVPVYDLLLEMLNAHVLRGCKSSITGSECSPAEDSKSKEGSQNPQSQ
Agonist Androgen Response Element (ARE), AR (gene 367), sequence (P10275 whole entry, looked up): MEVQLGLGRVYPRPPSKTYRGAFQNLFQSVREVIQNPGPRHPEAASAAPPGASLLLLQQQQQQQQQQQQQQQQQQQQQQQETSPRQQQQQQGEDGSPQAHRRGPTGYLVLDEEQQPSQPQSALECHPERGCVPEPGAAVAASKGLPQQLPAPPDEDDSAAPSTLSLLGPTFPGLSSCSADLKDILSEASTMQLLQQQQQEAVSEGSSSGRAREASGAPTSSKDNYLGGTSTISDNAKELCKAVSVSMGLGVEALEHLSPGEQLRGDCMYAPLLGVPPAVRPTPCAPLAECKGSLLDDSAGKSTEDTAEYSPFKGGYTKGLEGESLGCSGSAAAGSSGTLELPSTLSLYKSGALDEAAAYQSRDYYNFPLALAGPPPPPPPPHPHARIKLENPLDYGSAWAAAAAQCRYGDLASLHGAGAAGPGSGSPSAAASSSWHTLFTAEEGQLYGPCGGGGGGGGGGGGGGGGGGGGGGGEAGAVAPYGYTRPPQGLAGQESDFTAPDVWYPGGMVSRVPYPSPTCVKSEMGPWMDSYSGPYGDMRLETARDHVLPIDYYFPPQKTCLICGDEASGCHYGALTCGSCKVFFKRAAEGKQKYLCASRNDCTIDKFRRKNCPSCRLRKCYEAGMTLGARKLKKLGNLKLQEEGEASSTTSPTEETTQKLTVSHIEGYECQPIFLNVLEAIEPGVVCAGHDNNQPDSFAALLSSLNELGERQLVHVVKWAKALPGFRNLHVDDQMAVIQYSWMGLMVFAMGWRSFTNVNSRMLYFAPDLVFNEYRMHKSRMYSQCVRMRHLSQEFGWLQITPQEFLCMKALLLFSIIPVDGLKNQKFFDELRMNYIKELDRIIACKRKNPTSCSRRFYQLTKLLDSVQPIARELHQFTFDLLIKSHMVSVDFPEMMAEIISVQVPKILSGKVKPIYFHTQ
Estrogen receptor (Homo sapiens), sequence (P03372 whole entry, looked up): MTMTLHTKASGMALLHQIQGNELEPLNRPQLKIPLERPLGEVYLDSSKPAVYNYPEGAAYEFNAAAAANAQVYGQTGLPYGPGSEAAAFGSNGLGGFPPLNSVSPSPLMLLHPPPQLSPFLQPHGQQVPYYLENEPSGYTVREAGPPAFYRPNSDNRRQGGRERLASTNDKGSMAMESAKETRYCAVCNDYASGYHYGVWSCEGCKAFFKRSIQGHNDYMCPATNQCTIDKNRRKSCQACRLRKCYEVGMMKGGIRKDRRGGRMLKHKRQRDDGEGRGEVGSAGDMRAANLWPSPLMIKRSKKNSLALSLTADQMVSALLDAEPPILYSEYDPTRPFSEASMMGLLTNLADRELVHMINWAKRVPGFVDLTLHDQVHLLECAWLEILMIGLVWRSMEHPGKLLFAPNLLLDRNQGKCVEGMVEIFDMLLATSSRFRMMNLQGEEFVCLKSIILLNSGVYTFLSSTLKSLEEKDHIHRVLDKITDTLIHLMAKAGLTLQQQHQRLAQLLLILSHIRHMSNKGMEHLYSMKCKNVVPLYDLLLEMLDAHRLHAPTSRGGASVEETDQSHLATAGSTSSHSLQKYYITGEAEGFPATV

Turning to `CCCCOC(=O)[C@@H](C)Oc1ccc(Oc2ccc(C#N)cc2F)cc1`, the outcome in [1], in [2], in assay [3], in assay [4], in assay [5] and in [6] was inactive.

Take `CCOC(=O)COc1cc(-c2nn(C)c(OC(F)F)c2Cl)c(F)cc1Cl`: the call in assay [7], in assay [8], in assay [4], in assay [5], in assay [9] and in [10] was inactive. In addition, the call in assay [11], in assay [12], in assay [13], in [14], in assay [15] and in [16] was inactive. Also, in [6], the call was inactive.

One may read the AC50 as the concentration giving half of the maximal activity seen. In the case of `C[Si](Cn1cncn1)(c1ccc(F)cc1)c1ccc(F)cc1`, the outcome in assay [1], in assay [18], in assay [8], in assay [4], in assay [5] and in [11] was inactive. Also, the compound was called inactive in assay [16] and in assay [6]. In addition, in assay [17], the AC50 was 13 µM (active).

In the case of `CCC(=O)Nc1ccc(Cl)c(Cl)c1`, the result in assay [7], in assay [4], in assay [5], in [11] and in assay [6] was inactive. The AC50 in assay [12] is 3.89 µM (active).

As to `CNc1cnn(-c2cccc(C(F)(F)F)c2)c(=O)c1Cl`, the result in [1], in assay [17], in assay [18], in [8], in assay [4] and in assay [5] was inactive. For the same compound, the compound was called inactive in assay [11], in [13], in assay [14], in assay [15], in [16] and in assay [6]. Also, in [10], the concentration at half-maximal activity (AC50) is 11.5 µM (active).

In the case of `CCCCOC(=O)c1ccccc1C(=O)O`, the compound was called inactive in assay [7], in assay [1], in assay [17], in assay [18], in [4] and in assay [5]. Besides, the result in [6] was inactive.

Consider `CCOP(=O)(NC(C)C)Oc1ccc(SC)c(C)c1` (centres undefined), for which the compound was classed as inactive in [7], in assay [1], in assay [4], in assay [5], in [9] and in [13]. Moreover, the call in assay [14] and in assay [6] was inactive. Besides, the AC50 is 50 µM (active) in [17]; 8.5 µM (active) in assay [18]; 24 µM (active) in [10]; 13.9 µM (active) in [11]; 50 µM (active) in assay [12]; 17.4 µM (active) in assay [15]. In [16], the AC50 is 32.2 µM (active).
